# Compound activity: PubChem, National Center for Advancing Translational Sciences (NCATS)
# The entries come from a sample that favours hits as a whole.
# Shiga inhibitor: A qHTS for Small Molecule Inhibitors of Shiga Toxin; Vero cells, Shiga toxin protein synthesis inhibition reporter; AID 2315, 2010; inhibition, % at 38.7 µM; 290,000 tested, 9.2% active; in the data active = inhibition mostly above about 28%, no sharp cut-off; inactive = mostly below about 43%; also: 0% is about no effect
# AMA1-RON2 inh: qHTS for Inhibitors of AMA1-RON; Towards Development of Antimalarial Drug Lead: Primary Screen; Plasmodium falciparum AMA1 (3D7) - RON2 peptide interaction; AlphaScreen AMA1-biotinylated RON2 peptide binding; Potency, µM (series often up to 58.2 µM), for inactives: top-dose activity change, negative = inhibition, usual class: inhibitors; 360,000 tested, 0.2% active; AID 720542, 2013; active = well fitted inhibition curve with a large enough effect; inconclusive = small, poorly fitted or top-dose-only effect; inactive = no such curve, though single readings can be large or run the other way;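 also: potency is read from the fitted curve at half-maximal effect; 0% = vehicle wells and -100% = peptide control; nearly all actives have a fitted effect of over 45% in size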
#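 AMA1 (3D7) with his tag at 25 nM final met compounds first, then biotinylated RON2 peptide at 25 nM; detection used donor plus acceptor beads, 10 µg/mL apiece, read by AlphaScreen after 30 min at room temperature.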
# Marburg entry inh: qHTS for inhibitors of binding or entry into cells for Marburg Virus | Marburg virus pseudotyped entry inhibition, cell reporter | Potency, µM (top dose mostly 37.8 µM), inactives show top-dose activity change, negative = inhibition, hits mostly inhibitors | 300,000 tested, 1.8% active; calls by dose curve; tested in HEK293 cells; also: potency is read from the fitted curve at half-maximal effect; % is scaled to controls: 0 for no effect and ±100 for the full control effect
# LASV entry inh: qHTS for Inhibitors of binding or entry into cells for Lassa Virus; Lassa virus pseudotype entry inhibition, cell reporter; Potency, µM (titrated, usually from 37.9 µM), without a hit: at the top dose activity change, negative = inhibition, most hits filed as inhibitors; 300,000 tested, 1.2% active; calls by dose curve; tested in HEK293 cells; also: potency is read from the fitted curve at half-maximal effect; % is scaled to controls: 0 for no effect and ±100 for the full control effect; nearly all actives have a fitted effect of over 50% in size
# CHX counter: Cycloheximide Counterscreen for Small Molecule Inhibitors of Shiga Toxin | cell reporter, cycloheximide protein synthesis inhibition counterscreen | max response, % | 300,000 tested, 12% active | AID 2314, 2010; in the data active = max response mostly above about 13%, no sharp cut-off; inactive = mostly below about 14%; also: read at 38.3 µM for the half of the compounds with a filed dose; 0% is about no effect
# An asterisk follows results filed as active; i = inactive; ? = inconclusive; · = not tested or not shown; + = active, no number; [ ] = dose if it differs, or a comment.
SMILES,Shiga inhibitor,AMA1-RON2 inh,Marburg entry inh,LASV entry inh,CHX counter
O=C(CN1CCN(C(=O)CCC(=O)N2CCC(c3ccccc3)=N2)CC1)Nc1ccc(F)cc1,·,33.0%,?,21.6%,·
CC(=O)Oc1ccc2c(c1)O/C(=C\c1ccncc1)C2=O,7.1,3.7%,·,·,2.4
CN(C)c1ccc(NC(=O)CSc2n[nH]c(-c3ccncc3)n2)cc1,·,1.5%,-8.2%[46.1 µM],-7.3%,·
CN1CCC(n2cnc(-c3ccc(F)cc3)c2-c2ccnc(Nc3ccccc3)n2)CC1,·,·,·,15.8µM*,·
COc1ccccc1CN1CC(C(=O)N(C)Cc2ccncc2C)CCC1=O (stereo not given),-2.7,5.0%,-17.5%,1.3%,-1.9
C/C(CC(=O)Nc1ccc(N(C)C)cc1)=N\NC(=O)c1cnccn1,63.4*,9.7%,?,18.3%,23.4*
CC(C)(C)C(=O)CSc1ncnc2c1cnn2-c1ccccc1,62.5*,-11.5%,?,?,43.2*
COc1ccc(NC2=C(NC(C)=O)C(=O)c3ccccc3C2=O)cc1,25.0,-8.3%,?,?,6.8
COc1ccc2cc(/C=C/C(=O)c3ccco3)c(Cl)nc2c1,91.3,·,·,·,38.4*
O=C(NCCCN1CCOCC1)c1ccc2c(c1)N(Cc1cccc(Cl)c1)C(=O)CS2,-12.8,-13.6%,?,-16.5%[46.1 µM],-6.9
COc1ccc(/C=C(\C#N)C(=O)NCc2cccs2)cc1OC,-3.6,-0.5%[11.6 µM],1.1%,1.4%,1.1
CCOc1cc(NC(=S)NCC2CCCO2)c(OCC)cc1NC(=O)c1ccccc1 (stereo not given),8.2,-10.2%,-16.7%,-0.7%,-2.9
COCCn1c(=NC(=O)c2cc(-c3cccs3)nc3ccccc23)sc2cc(S(N)(=O)=O)ccc21,-1.0,13.3%,9.2µM*,?,1.0
O=C(Cc1cccc2ccccc12)NC(NC(=S)Nc1ccccc1Cl)C(Cl)(Cl)Cl (stereo not given),-15.6,-10.8%,5.62µM*,?,-3.3
Cc1cc(/C=C(\C#N)c2nc3ccccc3[nH]2)c(C)n1C,67.1*,-6.5%,?,10µM*,23.4*
COc1ccccc1Oc1ccc(N/C=C/C(=O)c2ccco2)cc1,99.8*,-23.4%,19.5%[46.1 µM],?,50.4*
Cc1cc(C)n([C@@H]2CCCC[C@H]2OC(=O)c2ccccc2)n1,·,·,-7.0%[46.1 µM],·,·
COC(=O)c1ccc(OC(=O)c2ccccc2F)cc1,-5.6,·,-11.1%,-10.9%,1.0
COc1cccc(-c2ncc3ccccn23)c1,71.2*,-15.9%,?,-11.4%,36.3*
CC(C(=O)NC1C=CS(=O)(=O)C1)N1C(=O)/C(=C\c2ccccc2)SC1=S (stereo not given),23.7*,21.6%,·,·,23.1*
CCOc1ccccc1NC(=O)Nc1ccncc1,14.0,-3.8%,-6.3%[46.1 µM],5.7%[46.1 µM],4.8
Cc1cc(C)c(OCC(=O)Nc2ccc3c(c2)OCO3)cc1C,16.4,-8.2%,6.7%,?,21.2*
CCOC(=O)c1[nH]c(C(=O)O)c(OC(=O)CC)c1C,-5.3,19.2%,5.8%[46.1 µM],13.6%[46.1 µM],-4.7
OCC[C@H]1C[C@@H](O)[C@H](O)[C@@]2(Cc3ccccc3CO2)O1,·,-9.5%,·,·,·
N#CC12C(N)=NC3(OCCO3)C1(C#N)C1=C(CCC1)NC2c1ccccc1 (stereo not given),25.5,33.1%,11.7%,0.7%,16.8*
SMILES,Shiga inhibitor,AMA1-RON2 inh,Marburg entry inh,LASV entry inh,CHX counter
CSc1nc(Sc2ccccc2Cl)c2ccccc2n1,-1.9,34.2%,-28.2%,?,-1.5
CCOc1cccc(OCCn2cnc3ccccc3c2=O)c1,35.0*,-9.8%,-1.5%,17.7%,12.6
CC(C)Cn1c(N)c(C(=O)COC(=O)c2cc(C3CC3)nc3ccccc23)c(=O)n(C)c1=O,-6.5,8.4%,-36.3%,20.6µM*,-3.2
O=C(NC(NC(=S)Nc1ccc(F)c([N+](=O)[O-])c1)C(Cl)(Cl)Cl)C(c1ccccc1)c1ccccc1 (stereo not given),12.5,·,·,·,4.6
COc1ccc(/C=C/C(=O)Nc2cccc(S(=O)(=O)NC3=NCCCCC3)c2)cc1,74.4*,-2.0%,·,·,25.9*
Cc1cccc(NC(=O)c2cc(-c3cc(Cl)ccc3O)n[nH]2)c1,76.1*,56.2%,?,?,37.3*
Oc1ccc(-c2cccc(-c3ccc(O)cc3)n2)cc1,67.2*,-1.9%,-10.7%[46.1 µM],0.6%,38.9*
O=C1C=C(N2CCCCC2)C2(CCCCC2)O1,-3.7,-9.0%,·,·,6.2
O=C(Nc1ccc(NC(=O)C2CCCCC2)nc1)c1ccccn1,81.4*,48.4%,?,?,43.6*
CN(C)/C=C(\C#N)C(=O)N/N=C/c1ccc(Cl)cc1,14.1,-13.3%,·,·,9.5
CN(C)c1cccc(C(=O)OCC(=O)Nc2ccccc2Cl)c1,42.1*,-4.4%,?,-12.8%,21.8
Cc1ccc(S(=O)(=O)Nc2cccc3ncccc23)cc1,-4.0,10.8%,·,·,-1.6
Cc1ccc(-c2n[nH]c(=S)n2-c2ccccc2)cc1,-3.9,20.2%,5.2%,-0.2%,-1.4
CS(=O)(=O)Oc1ccc2c(c1)O/C(=C\c1cccnc1)C2=O,19.6*,1.9%,6.5%[46.1 µM],5.2%,11.7
COc1cc(OC)cc(C(=O)Nc2cccc3cccnc23)c1,-5.2,9.1%,?,-2.1%,-1.8
CCOC(=O)c1ccc(NC(=S)NCc2ccccc2)cc1,21.0,8.0%,·,·,11.6*
COc1cc(C=O)ccc1OCC(=O)Nc1ccc2c(c1)OCO2,44.1*,0.3%,·,·,20.2*
CNC(=O)COC(=O)c1ccc2c(c1)NC(=O)C1CCCN21 (stereo not given),-23.3,·,·,·,9.4
COc1cccc(OC)c1OC(=O)c1ccccc1,·,2.6%,24.2%,0.7%[46.1 µM],·
CCc1nc(Nc2ccc(OC)cc2OC)c2oc3ccccc3c2n1,-5.1,7.0%,?,?,0.6
COc1ccc(Nc2cc(C)c3cc([N+](=O)[O-])ccc3n2)cc1,20.7,-10.9%,·,·,11.0*
Cc1cccc(N(CC(O)CON=C2c3ccccc3-c3ccccc32)S(C)(=O)=O)c1 (stereo not given),-15.9,-6.5%,23.1µM*,-4.3%,1.2
CCOc1ccc(N(Cc2cc3cc(C)ccc3[nH]c2=O)C(=O)c2cccc(Cl)c2)cc1,·,·,0.4%[46.1 µM],-4.0%[46.1 µM],·
N/C(=N\OC(=O)Cc1cccs1)c1ccccc1,59.2*,-22.9%,3.1%,28.5%,27.9*
CN(C)c1cccc(C(=O)NNC(=O)CSc2ccccc2)c1,25.6,52.6%,3.0%[46.1 µM],-1.1%[46.1 µM],12.8*
COc1ccccc1Nc1ccc([N+](=O)[O-])cn1,15.5,8.8%,?,-3.3%,20.8*
COc1ccc(OC)c(/C=c2\sc3nc(-c4cccs4)nn3c2=O)c1,-3.4,9.1%,15.0%,8.0%,-3.4
COC(=O)NC(c1ccc2c(c1)OCO2)C(C(=O)OC)C(=O)OC (stereo not given),·,·,25.1%[14.2 µM],·,·
O=C(c1ccccc1)c1ccccc1N/C=C/c1nnnn1-c1ccccc1,-7.9,-13.6%,?,13µM*,-1.3
CC1(C(=O)NCc2ccc(Cl)c(Cl)c2)Oc2cccnc2NC1=O (stereo not given),-2.7,4.3%,21.5%[46.1 µM],-5.8%,-6.7
